Of roughly 8,800 targets only a part is listed; those with a hit were picked by preference. About 0.5% of all pairs of compound and target were hits.
compound: C1=CC=C2C(=C1)C3=NNC4=CC=CC(=C43)C2=O; assay: log2 fold change, soluble protein after heating vs DMSO (PISA); higher = thermal stabilisation; K562 lysate, 10 uM; active = over 0.2 and 3.5 SD of the protein, either way, in both replicates (recomputed)
Outline: (§1)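 To prepare the extract, K562 pellets were dounce-homogenised in PBS pH 7.4 with 1 mM MgCl2, giving crude material at 1 mg/mL protein. This was treated with 10 μM compound for 30 min, then heated in aliquots for 3 min over 48°C-58°C before pooling and addition of NP-40 to 0.5% at 4°C. Centrifugation at 21,000xg for 90 min left soluble protein in the supernatant, which TMTpro 16plex LC-MS/MS quantified with equalised channel sums. Results are log-two fold changes in thermal stability compared with solvent controls, from duplicates.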

Sequence of UniProt P04049 (P04049 whole entry, looked up): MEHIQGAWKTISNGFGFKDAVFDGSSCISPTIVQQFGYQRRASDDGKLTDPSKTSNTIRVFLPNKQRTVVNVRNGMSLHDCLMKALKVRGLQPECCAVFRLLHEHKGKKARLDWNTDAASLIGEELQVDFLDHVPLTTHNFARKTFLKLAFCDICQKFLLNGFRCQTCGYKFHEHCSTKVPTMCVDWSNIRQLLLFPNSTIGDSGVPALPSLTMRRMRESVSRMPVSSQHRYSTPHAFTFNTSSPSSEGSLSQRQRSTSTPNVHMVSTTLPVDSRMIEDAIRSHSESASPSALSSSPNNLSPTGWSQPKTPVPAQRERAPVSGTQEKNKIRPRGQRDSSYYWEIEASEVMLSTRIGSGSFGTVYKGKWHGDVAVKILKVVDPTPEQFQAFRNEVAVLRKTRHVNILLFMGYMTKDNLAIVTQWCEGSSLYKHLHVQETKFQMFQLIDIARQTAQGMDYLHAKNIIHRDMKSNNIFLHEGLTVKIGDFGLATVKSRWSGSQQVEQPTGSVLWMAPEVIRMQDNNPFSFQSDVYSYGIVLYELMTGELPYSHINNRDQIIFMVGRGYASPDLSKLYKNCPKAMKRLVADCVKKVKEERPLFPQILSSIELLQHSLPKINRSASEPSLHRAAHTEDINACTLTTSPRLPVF
Sequence of UniProt Q8WWV3 (Q8WWV3 whole entry, looked up): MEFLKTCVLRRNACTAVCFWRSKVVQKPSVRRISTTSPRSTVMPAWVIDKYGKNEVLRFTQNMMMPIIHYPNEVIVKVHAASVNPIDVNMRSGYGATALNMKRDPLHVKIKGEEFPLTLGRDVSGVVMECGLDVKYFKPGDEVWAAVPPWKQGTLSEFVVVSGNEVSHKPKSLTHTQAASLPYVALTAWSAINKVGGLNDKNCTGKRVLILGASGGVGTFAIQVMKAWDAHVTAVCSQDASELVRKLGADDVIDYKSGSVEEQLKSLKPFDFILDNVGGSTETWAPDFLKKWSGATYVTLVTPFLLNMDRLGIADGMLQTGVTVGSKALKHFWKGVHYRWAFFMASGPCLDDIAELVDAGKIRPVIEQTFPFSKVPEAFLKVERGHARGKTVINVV
Sequence of UniProt Q99574 (Q99574 whole entry, looked up): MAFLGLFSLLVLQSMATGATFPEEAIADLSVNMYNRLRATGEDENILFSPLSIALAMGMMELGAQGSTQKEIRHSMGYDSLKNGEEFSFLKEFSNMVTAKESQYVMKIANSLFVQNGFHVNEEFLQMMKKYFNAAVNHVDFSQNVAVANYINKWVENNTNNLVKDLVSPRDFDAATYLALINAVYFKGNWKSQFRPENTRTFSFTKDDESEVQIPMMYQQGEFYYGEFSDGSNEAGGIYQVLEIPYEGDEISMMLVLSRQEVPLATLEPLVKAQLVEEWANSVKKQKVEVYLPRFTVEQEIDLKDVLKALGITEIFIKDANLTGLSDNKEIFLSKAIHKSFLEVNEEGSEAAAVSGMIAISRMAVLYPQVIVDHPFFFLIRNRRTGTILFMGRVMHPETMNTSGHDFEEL
Sequence of UniProt Q4ADV7 (Q4ADV7 whole entry, looked up): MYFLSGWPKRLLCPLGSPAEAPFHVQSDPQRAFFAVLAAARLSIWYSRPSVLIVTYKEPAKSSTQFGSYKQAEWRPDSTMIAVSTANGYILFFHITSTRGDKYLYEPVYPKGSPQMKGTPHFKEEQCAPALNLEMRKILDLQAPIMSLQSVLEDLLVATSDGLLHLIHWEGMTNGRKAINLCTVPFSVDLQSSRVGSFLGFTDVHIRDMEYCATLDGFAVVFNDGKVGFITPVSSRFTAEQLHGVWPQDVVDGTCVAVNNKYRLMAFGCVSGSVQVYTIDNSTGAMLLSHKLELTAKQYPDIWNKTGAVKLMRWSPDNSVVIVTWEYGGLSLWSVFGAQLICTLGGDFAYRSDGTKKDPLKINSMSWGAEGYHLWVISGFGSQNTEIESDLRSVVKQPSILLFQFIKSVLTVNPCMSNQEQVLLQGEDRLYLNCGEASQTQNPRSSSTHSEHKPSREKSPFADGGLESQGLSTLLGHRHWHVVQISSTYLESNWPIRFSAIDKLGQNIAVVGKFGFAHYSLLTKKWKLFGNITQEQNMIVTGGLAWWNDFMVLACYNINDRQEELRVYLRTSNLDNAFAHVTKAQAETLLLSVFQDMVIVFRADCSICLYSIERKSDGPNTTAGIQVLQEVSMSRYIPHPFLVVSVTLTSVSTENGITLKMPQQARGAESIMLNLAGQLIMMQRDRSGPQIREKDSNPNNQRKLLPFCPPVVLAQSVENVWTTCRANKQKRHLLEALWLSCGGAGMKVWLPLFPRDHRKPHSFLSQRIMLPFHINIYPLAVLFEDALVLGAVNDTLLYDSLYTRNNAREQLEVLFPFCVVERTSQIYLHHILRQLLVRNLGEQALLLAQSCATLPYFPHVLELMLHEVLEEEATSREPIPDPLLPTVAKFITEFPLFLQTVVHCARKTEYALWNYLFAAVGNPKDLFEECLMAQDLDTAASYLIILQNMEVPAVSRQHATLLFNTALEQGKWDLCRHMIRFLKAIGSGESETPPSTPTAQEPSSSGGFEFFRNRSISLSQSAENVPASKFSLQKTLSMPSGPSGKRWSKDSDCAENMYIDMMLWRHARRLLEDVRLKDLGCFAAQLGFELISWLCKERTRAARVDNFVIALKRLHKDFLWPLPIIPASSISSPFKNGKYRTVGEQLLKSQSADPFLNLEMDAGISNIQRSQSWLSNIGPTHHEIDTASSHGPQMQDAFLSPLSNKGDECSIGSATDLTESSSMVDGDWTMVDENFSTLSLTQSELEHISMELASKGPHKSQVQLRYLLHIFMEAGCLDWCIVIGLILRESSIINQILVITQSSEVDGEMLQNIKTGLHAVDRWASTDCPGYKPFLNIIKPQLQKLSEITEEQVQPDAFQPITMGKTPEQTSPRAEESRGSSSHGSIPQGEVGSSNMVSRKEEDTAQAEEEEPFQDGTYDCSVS
Sequence of UniProt O75880 (O75880 whole entry, looked up): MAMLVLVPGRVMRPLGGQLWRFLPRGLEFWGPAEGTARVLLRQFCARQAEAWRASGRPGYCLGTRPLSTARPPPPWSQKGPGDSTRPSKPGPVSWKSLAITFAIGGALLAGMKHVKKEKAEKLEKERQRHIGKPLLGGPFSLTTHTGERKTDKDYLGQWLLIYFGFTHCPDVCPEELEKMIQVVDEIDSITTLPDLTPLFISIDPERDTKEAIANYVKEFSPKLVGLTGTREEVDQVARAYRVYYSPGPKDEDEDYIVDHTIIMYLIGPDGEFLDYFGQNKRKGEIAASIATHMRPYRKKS
Sequence of UniProt O95248 (O95248 whole entry, looked up): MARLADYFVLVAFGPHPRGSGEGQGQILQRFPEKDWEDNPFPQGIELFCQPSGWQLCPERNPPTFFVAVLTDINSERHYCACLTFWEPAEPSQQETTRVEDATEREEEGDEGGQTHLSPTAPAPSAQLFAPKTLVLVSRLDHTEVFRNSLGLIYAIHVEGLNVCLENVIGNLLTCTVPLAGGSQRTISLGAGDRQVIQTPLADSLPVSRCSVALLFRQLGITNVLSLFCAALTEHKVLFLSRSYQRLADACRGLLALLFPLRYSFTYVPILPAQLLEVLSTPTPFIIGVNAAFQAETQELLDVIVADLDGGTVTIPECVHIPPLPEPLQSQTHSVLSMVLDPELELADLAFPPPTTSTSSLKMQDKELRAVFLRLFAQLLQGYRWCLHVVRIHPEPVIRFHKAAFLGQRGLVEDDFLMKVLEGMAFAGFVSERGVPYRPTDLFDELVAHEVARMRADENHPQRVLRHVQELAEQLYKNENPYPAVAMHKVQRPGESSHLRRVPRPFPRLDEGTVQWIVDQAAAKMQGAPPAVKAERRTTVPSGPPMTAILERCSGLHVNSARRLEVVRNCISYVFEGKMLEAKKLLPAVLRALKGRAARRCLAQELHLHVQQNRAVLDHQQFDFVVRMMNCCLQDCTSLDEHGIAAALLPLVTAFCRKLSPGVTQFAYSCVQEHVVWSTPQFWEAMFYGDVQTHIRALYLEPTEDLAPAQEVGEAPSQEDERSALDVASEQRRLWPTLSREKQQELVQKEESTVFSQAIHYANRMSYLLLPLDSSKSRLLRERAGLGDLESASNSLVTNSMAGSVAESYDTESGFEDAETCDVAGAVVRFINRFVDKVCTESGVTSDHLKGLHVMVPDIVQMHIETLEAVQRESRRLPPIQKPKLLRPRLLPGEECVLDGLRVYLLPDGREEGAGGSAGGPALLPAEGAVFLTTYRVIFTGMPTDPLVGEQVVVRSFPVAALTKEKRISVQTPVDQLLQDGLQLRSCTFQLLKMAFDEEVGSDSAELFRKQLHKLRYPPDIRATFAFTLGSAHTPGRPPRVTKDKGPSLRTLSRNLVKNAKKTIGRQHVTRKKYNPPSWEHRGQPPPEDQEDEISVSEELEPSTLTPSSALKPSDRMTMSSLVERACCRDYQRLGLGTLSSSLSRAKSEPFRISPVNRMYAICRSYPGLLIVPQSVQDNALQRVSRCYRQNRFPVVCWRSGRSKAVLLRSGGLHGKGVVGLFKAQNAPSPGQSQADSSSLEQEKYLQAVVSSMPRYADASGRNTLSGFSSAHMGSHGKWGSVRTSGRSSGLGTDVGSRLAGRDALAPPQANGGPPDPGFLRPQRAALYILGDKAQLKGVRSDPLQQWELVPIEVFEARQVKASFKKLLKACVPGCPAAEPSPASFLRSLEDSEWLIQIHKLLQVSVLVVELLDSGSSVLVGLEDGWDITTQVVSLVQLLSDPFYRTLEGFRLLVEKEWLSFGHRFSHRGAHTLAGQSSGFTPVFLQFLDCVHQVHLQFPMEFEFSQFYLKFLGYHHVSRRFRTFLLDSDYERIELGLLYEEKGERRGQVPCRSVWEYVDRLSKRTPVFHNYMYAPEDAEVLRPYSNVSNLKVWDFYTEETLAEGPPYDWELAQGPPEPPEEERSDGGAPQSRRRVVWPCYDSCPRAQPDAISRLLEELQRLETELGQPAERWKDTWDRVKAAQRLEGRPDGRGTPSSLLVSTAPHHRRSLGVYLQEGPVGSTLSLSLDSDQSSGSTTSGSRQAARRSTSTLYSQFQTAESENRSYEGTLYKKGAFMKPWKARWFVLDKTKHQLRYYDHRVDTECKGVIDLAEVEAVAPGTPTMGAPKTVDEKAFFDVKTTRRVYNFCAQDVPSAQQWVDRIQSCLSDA

log2 fold change, active:
RPS6KB1 (UniProt P23443) 0.322

log2 fold change, inactive:
SERPINI1 (UniProt Q99574) -0.117
SASS6 (UniProt Q6UVJ0) -0.023
SAMHD1 (UniProt Q9Y3Z3) -0.057
S100A11 (UniProt P31949) -0.055
RTN4IP1 (UniProt Q8WWV3) 0.022
RIOK3 (UniProt O14730) 0.092
RAB6D (UniProt Q53S08) 0.044
RHAG (UniProt Q02094) -0.145
RIPK1 (UniProt Q13546) 0.08
RMC1 (UniProt Q96DM3) -0.054
RAB21 (UniProt Q9UL25) -0.034
RABEPK (UniProt Q7Z6M1) -0.024
SCO1 (UniProt O75880) -0.045
RINT1 (UniProt Q6NUQ1) -0.048
RDH14 (UniProt Q9HBH5) 0.024
RPL31 (UniProt P62899) 0.038
RAF1 isoform 2 (UniProt P04049) 0.007
RDX (UniProt P35241) -0.009
RPS4X (UniProt P62701) -0.005
RIC1 (UniProt Q4ADV7) 0.035
RRM1 (UniProt P23921) -0.043
RNF123 (UniProt Q5XPI4) -0.035
RNF181 (UniProt Q9P0P0) -0.058
RNF213, A0A0A0MTC1 -0.045
RNF168 (UniProt Q8IYW5) -0.114
SAR1B (UniProt Q9Y6B6) 0.029
RFC2 (UniProt P35250) -0.013
SBF1 isoform 4 (UniProt O95248) -0.029
SERINC3 (UniProt Q13530) -0.101
RPS29 (UniProt P62273) 0.051
RPS26P11 (UniProt Q5JNZ5) -0.046
RFC5 (UniProt P40937) -0.074

compound: C1CCN(C1)C(=O)NC2=CC=CC(=C2)NC3=NC=C(C(=N3)NCCC4=CN=CN4)Br; assay: as above
Outline: as §1

log2 fold change, active:
RNF168 (UniProt Q8IYW5) -0.311

log2 fold change, inactive:
SERPINI1 (UniProt Q99574) 0.029
SASS6 (UniProt Q6UVJ0) -0.012
RPS6KB1 (UniProt P23443) 0.085
SAMHD1 (UniProt Q9Y3Z3) -0.065
S100A11 (UniProt P31949) 0.071
RTN4IP1 (UniProt Q8WWV3) 0.033
RIOK3 (UniProt O14730) 0.016
RAB6D (UniProt Q53S08) -0.038
RHAG (UniProt Q02094) -0.126
RIPK1 (UniProt Q13546) 0.031
RMC1 (UniProt Q96DM3) -0.001
RAB21 (UniProt Q9UL25) 0.026
RABEPK (UniProt Q7Z6M1) -0.03
SCO1 (UniProt O75880) 0.033
RINT1 (UniProt Q6NUQ1) -0.029
RDH14 (UniProt Q9HBH5) 0.036
RPL31 (UniProt P62899) 0.043
RAF1 isoform 2 (UniProt P04049) 0.036
RDX (UniProt P35241) 0.012
RPS4X (UniProt P62701) 0.017
RIC1 (UniProt Q4ADV7) 0.038
RRM1 (UniProt P23921) -0.046
RNF123 (UniProt Q5XPI4) -0.005
RNF181 (UniProt Q9P0P0) 0.03
RNF213, A0A0A0MTC1 -0.005
SAR1B (UniProt Q9Y6B6) -0.126
RFC2 (UniProt P35250) -0.011
SBF1 isoform 4 (UniProt O95248) 0.028
SERINC3 (UniProt Q13530) -0.03
RPS29 (UniProt P62273) 0.018
RPS26P11 (UniProt Q5JNZ5) -0.045
RFC5 (UniProt P40937) 0.004

compound: C1CN(CCC1(CC2=CC=C(C=C2)Cl)N)C3=NC=NC4=C3C=CN4; assay: as above
Outline: as §1

log2 fold change, inactive:
SERPINI1 (UniProt Q99574) 0.038
SASS6 (UniProt Q6UVJ0) 0
RPS6KB1 (UniProt P23443) 0.027
SAMHD1 (UniProt Q9Y3Z3) 0.035
S100A11 (UniProt P31949) 0.074
RTN4IP1 (UniProt Q8WWV3) -0.016
RIOK3 (UniProt O14730) -0.006
RAB6D (UniProt Q53S08) 0.157
RHAG (UniProt Q02094) -0.014
RIPK1 (UniProt Q13546) -0.057
RMC1 (UniProt Q96DM3) 0.035
RAB21 (UniProt Q9UL25) 0.012
RABEPK (UniProt Q7Z6M1) -0.032
SCO1 (UniProt O75880) 0.068
RINT1 (UniProt Q6NUQ1) 0.067
RDH14 (UniProt Q9HBH5) -0.057
RPL31 (UniProt P62899) -0.039
RAF1 isoform 2 (UniProt P04049) -0.044
RDX (UniProt P35241) -0.025
RPS4X (UniProt P62701) 0.004
RIC1 (UniProt Q4ADV7) 0.057
RRM1 (UniProt P23921) -0.022
RNF123 (UniProt Q5XPI4) 0.044
RNF181 (UniProt Q9P0P0) 0.099
RNF213, A0A0A0MTC1 0.047
RNF168 (UniProt Q8IYW5) 0.053
SAR1B (UniProt Q9Y6B6) 0.025
RFC2 (UniProt P35250) -0.031
SBF1 isoform 4 (UniProt O95248) -0.026
SERINC3 (UniProt Q13530) 0.024
RPS29 (UniProt P62273) -0.037
RPS26P11 (UniProt Q5JNZ5) 0.008
RFC5 (UniProt P40937) 0.023

From the supplement of paper PMC10849652
